# Measurements as given in the supplement of paper PMC3545927.
# The other results are listed elsewhere or left out. The hit rate among all sequences tested is not known here.
# Target: furin, P09958
# Test: furin cleavage Z-score vs untreated control; higher = more cleavage, active = 3.5 or more, inactive = 1 or less, 8 variable residues between constant flanks
# In short: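 Furin cleavage was scored on 8-mer peptides joined to a cDNA oligonucleotide and bound to magnetic beads at the N-terminus. Digestion with purified furin (1:10 enzyme:substrate, 0.01 ml, 50 mM HEPES pH 7.5, CaCl2, NaCl) lasted 7.5, 15 or 30 min. Freed DNA was tagged with adapters by PCR, sequenced and counted; the cleavage Z-score is the lowess-adjusted log count versus furin-free reactions, scaled by median absolute deviation.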
# Sequence of furin, P09958 (P09958 whole entry): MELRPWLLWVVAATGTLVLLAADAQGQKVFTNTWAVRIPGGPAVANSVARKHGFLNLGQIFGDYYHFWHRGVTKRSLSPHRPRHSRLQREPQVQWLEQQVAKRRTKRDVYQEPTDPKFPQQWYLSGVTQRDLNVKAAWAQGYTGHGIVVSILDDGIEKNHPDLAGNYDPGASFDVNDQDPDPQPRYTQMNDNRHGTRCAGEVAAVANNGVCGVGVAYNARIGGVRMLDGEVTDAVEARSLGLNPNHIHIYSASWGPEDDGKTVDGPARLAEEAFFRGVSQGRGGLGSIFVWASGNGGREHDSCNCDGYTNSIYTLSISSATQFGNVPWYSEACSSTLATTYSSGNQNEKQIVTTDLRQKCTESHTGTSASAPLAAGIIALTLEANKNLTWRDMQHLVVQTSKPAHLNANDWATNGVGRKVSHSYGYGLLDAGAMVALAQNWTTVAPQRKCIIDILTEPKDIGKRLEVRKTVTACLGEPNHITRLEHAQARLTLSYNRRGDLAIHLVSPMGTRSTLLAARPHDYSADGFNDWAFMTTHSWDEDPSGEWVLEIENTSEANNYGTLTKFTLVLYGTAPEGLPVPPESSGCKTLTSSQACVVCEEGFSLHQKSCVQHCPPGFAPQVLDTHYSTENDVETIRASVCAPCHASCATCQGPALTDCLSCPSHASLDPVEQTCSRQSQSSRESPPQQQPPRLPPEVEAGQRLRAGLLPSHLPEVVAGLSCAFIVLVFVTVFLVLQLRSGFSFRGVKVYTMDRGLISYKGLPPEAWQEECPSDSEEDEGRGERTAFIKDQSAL
Sequence,furin cleavage Z-score (7.5 min),furin cleavage Z-score (15 min),furin cleavage Z-score (30 min)
CAYMSKAHGIAGNASASA [HC794],-0.614 (inactive),-0.299 (inactive),0.089 (inactive)
CANYTIFKIRAGNASASA [HC472],-0.135 (inactive),0.367 (inactive),-0.43 (inactive)
CAELPCHRPSAGNASASA [HC2325],0.967 (inactive),-0.4 (inactive),0.0984 (inactive)
CAEVPCHWPSAGNASASA [HC2368],-0.575 (inactive),-0.478 (inactive),0.531 (inactive)
CAVVCCQMSYAGNASASA [HC119],-0.852 (inactive),-0.183 (inactive),0.623 (inactive)
CADKNQVEGEAGNASASA [HC686],-0.934 (inactive),-0.739 (inactive),-1.82 (inactive)
CAAKLMPQLPAGNASASA [HC1159],0.255 (inactive),-0.546 (inactive),0.241 (inactive)
CALTLSPYYKAGNASASA [HC575],-0.934 (inactive),-0.768 (inactive),-0.313 (inactive)
CALVRRRRRYAGNASASA [FS-462],11 (active),12.3 (active),9.67 (active)
CALTLRMRRYAGNASASA [FS-1032],9.91 (active),10.2 (active),11.2 (active)
CAMNSRKGRYAGNASASA [FS-1237],1.23,0.312 (inactive),2.34
CAAHDGAGKRAGNASASA [HC1557],-0.0785 (inactive),0.342 (inactive),0.362 (inactive)
